Measured values taken from PubChem BioAssay (NCATS).
Records with an inconclusive call do not appear. The source made the active and inactive calls. Calls follow the shape of the dose curve; as a rule, active = well fitted cell-killing curve with a large enough effect; inconclusive = small, poorly fitted or top-dose-only effect; inactive = no such curve, though single readings can be large or run the other way. Starred links: 1 amine or outer side, 2 acyl side, 3 side chain; linkers in the order of their positions; H or OH if unused. Positions of bridges follow the written chain, without caps; N, C: chain ends. Non-standard residues stand in square brackets, D forms with d. Residues, ends and D or L forms follow the SMILES beside them. Chains are numbered I, II in the order given. *: point of attachment. Actinocin(9to1) = Cc1c2oc3c(C)ccc(C(=O)[*:1])c3nc-2c(C(=O)[*:2])c(N)c1=O; NMeV = CN[CH](C(=O)O)C(C)C; Nva = CCC[C@H](N)C(=O)O; Cbz = O=C(OCc1ccccc1)*; Sar = CNCC(=O)O

Experiment: qHTS of pediatric cancer cell lines to identify multiple opportunities for drug repurposing: Primary screen for Rh41 cells (AID 1347108); also: nearly all actives have a fitted effect of over 70% in size;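 as to activity change, negative = cytotoxic: luminescence drop marks cytotoxic hits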
Conditions: Rh41 rhabdomyosarcoma viability, CellTiter-Glo luminescence, 48 h; series mostly up to 46 µM; activity change, negative = cytotoxic: at the top concentration
Source text: Drug repurposing or repositioning has been offered as a strategy for drug development in oncology programs. This approach has special potential for childhood cancers and other rare or orphan diseases, where the expected return on new drug development has been a disincentive to pharmaceuticals. […] In this project we exploit the poly-pharmacology of drugs to discover new indications via phenotypic screening of a panel of 19 well-characterized cell lines derived from solid tumors seen in children and adolescents. The goal is to identify approved drugs with previously unrecognized anticancer properties that has the potential to reveal new mechanisms and biological processes involved in carcinogenesis or drug resistance. We employed a titration-based paradigm (quantitative high-throughput screening or qHTS), where all compounds were tested at multiple concentrations for their effect on cell viability. Concentration-response curves (CRCs) were derived directly from the primary screen, and both potency and efficacy values were used to identify compounds with robust bioactivity profiles. We screened the NIH Chemical Genomics Center (NCGC) Pharmaceutical Collection (NPC) and Mechanism Interrogation Plate (MIPE) small molecule collections of approved and investigational compounds against these cell lines; and measured metabolically active cells after 48 hours of compound treatment as a proxy for cell viability. […] Assay Submitter: Nathalia J. Martinez, National Center for Advancing Translational Sciences, National Institutes of Health, Rockville, MD, USA; email: natalia.martinez@nih.gov Shen, M et al. Quantitative high-throughput phenotypic screening of pediatric cancer cell lines identifies multiple opportunities for drug repurposing. Oncotarget 2017 Dec 19;9(4):4758-4772. PMID 29435139.
The cells were obtained from University of North Carolina (UNC), Pediatric Preclinical Testing Program (PPT), and Coriell Institute (CI). qHTS cell viability assay: Cells were assayed in growth media at a density of 500-1,000 cells/well. Five microliters of cells were dispensed into 1,536-well, white, solid-bottom, TC-treated plates (Greiner Bio One) using a multidrop dispenser and incubated at 37 degrees C, 5% CO2, under a humidified atmosphere for 5 hours. Twenty-three nanoliters of compounds and controls (neutral control DMSO or positive control bortezomib at final concentration of 2.3 µM) were subsequently transferred by Kalypsys pintool. For primary screens, the MIPE collection was tested at 11-point dilutions (final concentrations range from 0.78 nM to 46 µM) and the NPC collection at 8-point dilutions (final concentrations range from 0.59 nM to 46 µM). Compounds tested in follow-up screens were assayed at 11-point dilutions. Cells were incubated for 48 hours, followed by addition of 3 µL of CellTiter-Glo (Promega). After a 15 min incubation at room temperature, samples were analyzed for luminescence intensity using a ViewLux High-throughput CCD imager equipped with clear filters.
Potency is read from the fitted curve at half-maximal effect.

Compound	Potency	activity change, negative = cytotoxic
CC(C)(N)c1ccc(-c2nc3ccccc3nc2-c2ccccc2)cc1	10.5 µM (active)	
CN(C)CCN1C(=O)c2cccc3cc(N)cc(c23)C1=O	23.5 µM (active)	
O=C1NC(O)CCN1[C@@H]1O[C@H](CO)[C@H](O)[C@H]1O (stereo not given in full)		18.1% (inactive)
Cc1c2oc3c(C)ccc(C(=O)NC4C(=O)NC(C(C)C)C(=O)N5CCCC5C(=O)N(C)CC(=O)N(C)C(C(C)C)C(=O)OC4C)c3nc-2c(C(=O)NC2C(=O)NC(C(C)C)C(=O)N3CCCC3C(=O)N(C)CC(=O)N(C)C(C(C)C)C(=O)OC2C)c(N)c1=O (stereo not given) (I: TVP[Sar][NMeV] / II: TVP[Sar][NMeV]; ester I:1-I:C, II:1-II:C; linker I:N-II:N via Actinocin(9to1); configuration not given here)	0.001 µM (active)	
C=CC(=O)Nc1ccc2ncnc(Nc3ccc(OCc4cccc(F)c4)c(Cl)c3)c2c1	0.235 µM (active)	
CC[C@@]1([C@@H]2O[C@@H]([C@H]3O[C@@](O)(CO)[C@H](C)C[C@H]3C)C[C@H]2C)CC[C@H]([C@]2(C)CC[C@]3(C[C@H](O)[C@@H](C)[C@@H]([C@@H](C)[C@@H](OC)[C@H](C)C(=O)O)O3)O2)O1		-21.4% [at 16.1 µM] (inactive)
C[C@H]1O[C@H](O[C@H]2[C@H](O)[C@@H](O)[C@@H](O[C@H]3[C@H](O)[C@@H](O)C(O)O[C@H]3CO)O[C@H]2CO)[C@H](O)[C@@H](O)[C@H]1N[C@H]1C=C(CO)[C@@H](O)[C@H](O)[C@@H]1O (stereo not given in full)		37.7% (inactive)
O=C(O)CCCCCC(=O)NN=C1CCCC1		18.4% (inactive)
COc1cccc2c1C(=O)c1c(O)c3c(c(O)c1C2=O)C[C@@](O)(C(C)=O)C[C@H]3O[C@H]1C[C@H](N)[C@H](O)[C@H](C)O1	0.0469 µM (active)	
O=C1NCCc2[nH]c(-c3ccncc3)cc21	2.35 µM (active)	
C[C@@H]1C(=O)O[C@H]2CC34[C@H]5C[C@@H](C(C)(C)C)C36[C@H](OC(=O)[C@@H]6O)O[C@@]4(C(=O)O5)[C@]21O (stereo not given in full)		23.6% (inactive)
Oc1ccc(-c2ccc(-c3cc(Nc4cccc(CNC5CC5)c4)n[nH]3)cc2)c(O)c1	14.8 µM (active)	
CCC[C@@H](C=O)NC(=O)[C@H](CC(C)C)NC(=O)[C@H](CC(C)C)NC(=O)OCc1ccccc1 (Cbz-Leu-Leu-[Nva]-aldehyde)	2.35 µM (active)	
CCN1CCN(C(=O)N[C@H](C(=O)N[C@@H]2C(=O)N3C(C(=O)O)=C(CSc4nnnn4C)CS[C@@H]23)c2ccc(O)cc2)C(=O)C1=O		38.6% [at 9.22 µM] (inactive)
CNC(=O)c1cccc(-c2ccc3c(N4CCOC[C@H]4C)nc(N4CCOC[C@H]4C)nc3n2)c1	0.118 µM (active)	
CN(C)c1ccc2cc(C(=O)N[C@@H](CCCN=C(N)CCl)C(=O)NCc3ccccc3)ccc2c1	14.8 µM (active)	
CCc1ccc(C(=O)Nc2cc(CN3CCN(C)CC3)cc(C(F)(F)F)c2)cc1C#Cc1cnc2ccnn2c1	9.35 µM (active)	
CCOC(=O)C=C[C@H](C[C@@H]1CCNC1=O)NC(=O)[C@@H](CC(=O)[C@@H](NC(=O)c1cc(C)on1)C(C)C)Cc1ccc(F)cc1		30.3% (inactive)
COc1ccc2c(c1OC)C(=O)OC2[C@H]1c2c(cc3c(c2OC)OCO3)CCN1C (stereo not given in full)	0.469 µM (active)	
NC(=O)c1cccc(-c2cccc(OC(=O)NC3CCCCC3)c2)c1		31.9% (inactive)

Compound	Potency	activity change, negative = cytotoxic
c1ccc(CNc2nc(NCc3ccccc3)c3ccccc3n2)cc1	18.7 µM (active)	
CN(CC(=O)N(Cc1ccc(C2CCCCC2)cc1)c1ccc(C(=O)O)c(O)c1)S(=O)(=O)c1c(F)c(F)c(F)c(F)c1F	23.5 µM (active)	
CC(=O)ON=C1C(c2c(O)[nH]c3cc(Br)ccc23)=Nc2ccccc21	2.96 µM (active)	
CCCCCCCCCCCC(CC1OC(=O)C1CCCCCC)OC(=O)C(CC(C)C)NC=O (stereo not given)		19.5% (inactive)
COc1ccc(Nc2cc(-c3cnc(N)nc3)nc(N3CCOCC3)n2)cn1	2.96 µM (active)	
Nc1ccn(C[C@@H](CO)OCP(=O)(O)O)c(=O)n1		-0.129% [at 16.1 µM] (inactive)
CCCCC(=O)O[C@]1(C(=O)CO)[C@@H](C)C[C@H]2[C@@H]3CCC4=CC(=O)C=C[C@]4(C)[C@@]3(F)[C@@H](O)C[C@@]21C		12.6% (inactive)
C=C1CCC2[C@](C)(CO)C(O)CC[C@]2(C)C1CC=C1C(=O)OCC1O (stereo not given in full)		3.37% [at 92.7 µM] (inactive)
CC[C@H]1OC(=O)[C@H](C)[C@@H](O[C@H]2C[C@@](C)(OC)[C@@H](O)[C@H](C)O2)[C@H](C)[C@@H](O[C@@H]2O[C@@H](C)C[C@H](N(C)C)[C@@H]2O)[C@](C)(O)C[C@@H](C)C(=O)[C@H](C)[C@@H](O)[C@]1(C)O		6.27% (inactive)
C[C@@H]1[C@H](C)CC[C@]2(C(=O)O)CC[C@]3(C)C(=CC[C@@H]4[C@@]5(C)C[C@@H](O)[C@H](O)[C@@](C)(CO)[C@H]5CC[C@]43C)[C@@H]12		26.5% (inactive)
COc1cc(C(=O)NC2CCN(C)CC2)ccc1Nc1ncc2c(n1)N(C1CCCC1)CCC(=O)N2C(C)C	14.8 µM (active)	
C[C@](Cc1c[nH]c2ccccc12)(NC(=O)OC1C2CC3CC(C2)CC1C3)C(=O)NC[C@H](NC(=O)CCC(=O)O)c1ccccc1 (stereo not given in full)		2.27% (inactive)
CC(C)NC[C@@H](C(=O)N1CCN(c2ncnc3c2[C@H](C)C[C@H]3O)CC1)c1ccc(Cl)cc1	0.332 µM (active)	
COC(=O)[C@@H]1CC2=CC(=O)CC[C@]2(C)[C@@]23O[C@@H]2C[C@@]2(C)[C@H](CC[C@@]24CCC(=O)O4)[C@@H]13		36.8% (inactive)
Cc1noc(-c2ccc(CSCCC(=O)O)cc2)c1NC(=O)OC(C)c1ccccc1Cl (stereo not given)		28.5% (inactive)
COc1cc(O)c2c(c1)C1OC1C[C@H](O)[C@H](O)C(=O)C=CC[C@H](C)OC2=O (stereo not given in full)	11.8 µM (active)	
CC(=O)NC(CS)C(=O)O (stereo not given)		-6.87% (inactive)
CC(=O)SCC(Cc1ccccc1)C(=O)NCC(=O)OCc1ccccc1 (stereo not given)	5.9 µM (active)	
C=CC1=C(C(=O)O)N2C(=O)[C@@H](NC(=O)C(=NO)c3csc(N)n3)[C@H]2SC1		31.1% (inactive)
C[C@@]12C(=O)OC(=O)[C@@]1(C)C1CCC2O1	3.72 µM (active)	
